Results reported in PubChem BioAssay (Tox21).
Values joined by “and” are separate entries in the source; they are usually repeats but may differ in a detail not shown here. Identical values can stand only once. Records with an inconclusive call do not appear. A call without a number means that no potency is given here. More than one record can exist for a structure, and the calls need not agree. Active and inactive are the calls of the source. Unless noted, the call rests on the fitted dose curve; in most records, active means well fitted curve in the direction sought with a large enough effect in the repeat runs; inconclusive means weak or mixed curves; inactive means no such curve, though single readings can be large; an effect the other way counts as inactive or inconclusive.

How the values were obtained:
[1] = qHTS assay to identify small molecule agonists of the androgen receptor (AR) signaling pathway in the presence of an antagonist - cell viability counter screen (AID 1259379); further: nearly all actives have a fitted effect of over 25% in size; further: potency means the concentration at half of the fitted maximal effect
Outline: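 Seed MDA-kb2 at 3,000 cells/well; incubate 5 hr, 37C, 0% CO2. Add nilutamide to 3.0uM final, then pin compounds at 15 concentrations. Incubate 16 hr. Add CellTiter-Fluor at 15 hr, read fluorescence after 1 hr.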

[2] = qHTS assay to identify small molecule agonists of the estrogen receptor beta (ER-beta) signaling pathway - cell viability counter screen (AID 1259380); further: nearly all actives have a fitted effect of over 30% in size; further: potency means the concentration at half of the fitted maximal effect
Outline: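 CellTiter-Glo read, 30 min RT, same wells as bla assay; cells ER-beta-UAS-bla HEK293T; 16 hr compound, 37C; medium 2% charcoal-stripped FBS.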

[3] = qHTS assay to identify small molecule antagonists of the estrogen receptor beta (ER-beta) signaling pathway - cell viability counter screen (AID 1259382); further: nearly all actives have a fitted effect of over 55% in size; further: potency means the concentration at half of the fitted maximal effect
Outline: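 In this multiplexed counter screen, cells were seeded at 2,000 per well in medium with 2% charcoal-stripped FBS and incubated 6 hr before compound and 1nM final E2 were added. Sixteen hours later, ATP-based luminescence reported viability.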

[4] = molecular target: Estrogen receptor (Homo sapiens) (UniProt P03372); assay: qHTS assay to identify small molecule agonists of the estrogen receptor alpha (ER-alpha) signaling pathway in the presence of an antagonist (AID 1259383; calls by dose curve; further: top concentration of the series differs between compounds; nearly all actives have a fitted effect of over 15% in size)
Sequence of Estrogen receptor (Homo sapiens) (P03372 whole entry, looked up): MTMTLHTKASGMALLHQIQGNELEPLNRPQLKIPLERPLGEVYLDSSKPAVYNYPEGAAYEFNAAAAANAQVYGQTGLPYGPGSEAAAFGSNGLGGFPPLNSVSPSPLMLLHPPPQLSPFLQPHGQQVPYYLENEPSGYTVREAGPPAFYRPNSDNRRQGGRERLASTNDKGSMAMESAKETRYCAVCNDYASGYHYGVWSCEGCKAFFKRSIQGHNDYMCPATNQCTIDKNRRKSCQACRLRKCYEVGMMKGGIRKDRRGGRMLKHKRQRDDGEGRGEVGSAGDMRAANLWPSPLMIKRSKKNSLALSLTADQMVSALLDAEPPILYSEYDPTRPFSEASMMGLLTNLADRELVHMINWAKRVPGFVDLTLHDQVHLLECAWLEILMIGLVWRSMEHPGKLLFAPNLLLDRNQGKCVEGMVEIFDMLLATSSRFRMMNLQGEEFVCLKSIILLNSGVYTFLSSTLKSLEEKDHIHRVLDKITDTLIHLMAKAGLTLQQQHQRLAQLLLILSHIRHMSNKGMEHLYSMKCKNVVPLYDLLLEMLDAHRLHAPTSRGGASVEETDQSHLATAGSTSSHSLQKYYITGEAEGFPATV
Outline: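 Stably transfected VM7Luc4E2 reporter cells, kept 5 days in charcoal-stripped serum, received ICI-182,780 at 10.0nM final before compound addition. Following 22hr incubation at 37C and 5% CO2, luciferase signal was read by luminescence.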

[5] = qHTS assay to identify small molecule agonists or antagonists of the thyroid stimulating hormone receptor (TSHR) signaling pathway - wild type cell line counter screen (AID 1259384; calls by dose curve)
Outline: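 Wild-type HEK293 cells were plated 18 h at 37 C/5% CO2, pin-dosed with compound plus Ro20-1724 medium, held 30 min at room temperature, then given cAMP-d2 and anti-cAMP-cryptate; fluorescence was read after 1 h. Fifteen concentrations, triplicate.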

[6] = molecular target: Thyrotropin receptor (Homo sapiens) (UniProt P16473); assay: qHTS assay to identify small molecule antagonists of the thyroid stimulating hormone receptor (TSHR) signaling pathway (AID 1259385; calls by dose curve; further: nearly all actives have a fitted effect of over 20% in size; further: potency means the concentration at half of the fitted maximal effect)
Sequence of Thyrotropin receptor (Homo sapiens) (P16473 whole entry, looked up): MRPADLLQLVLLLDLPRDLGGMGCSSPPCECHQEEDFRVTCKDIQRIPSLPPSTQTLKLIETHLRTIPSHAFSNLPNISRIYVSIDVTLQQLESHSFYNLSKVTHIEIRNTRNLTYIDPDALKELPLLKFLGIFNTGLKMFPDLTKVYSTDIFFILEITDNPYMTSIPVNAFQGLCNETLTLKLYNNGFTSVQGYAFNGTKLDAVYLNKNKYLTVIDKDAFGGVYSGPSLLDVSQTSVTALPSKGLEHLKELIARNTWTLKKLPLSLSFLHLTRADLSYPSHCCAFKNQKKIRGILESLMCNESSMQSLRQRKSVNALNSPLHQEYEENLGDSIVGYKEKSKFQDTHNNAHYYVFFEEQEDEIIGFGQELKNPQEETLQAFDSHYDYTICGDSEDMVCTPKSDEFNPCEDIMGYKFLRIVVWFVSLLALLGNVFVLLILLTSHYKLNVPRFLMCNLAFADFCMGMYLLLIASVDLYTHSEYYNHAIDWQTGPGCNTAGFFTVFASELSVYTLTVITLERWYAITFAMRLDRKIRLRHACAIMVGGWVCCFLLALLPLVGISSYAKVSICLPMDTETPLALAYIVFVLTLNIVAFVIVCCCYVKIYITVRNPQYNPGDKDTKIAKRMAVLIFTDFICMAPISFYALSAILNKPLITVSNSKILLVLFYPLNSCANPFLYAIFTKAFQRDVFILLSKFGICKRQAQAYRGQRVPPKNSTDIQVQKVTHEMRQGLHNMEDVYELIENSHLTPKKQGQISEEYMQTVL
Outline: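 TSHR-HEK293 cells were plated and held 18 h at 37C/5% CO2, then given compound plus Ro20-1724 and stimulated with TSH at 1.5 ng/mL final. After 30 min at room temperature, cAMP was detected with cAMP-d2/anti-cAMP-cryptate (1 h) by fluorescence.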

[7] = qHTS assay to identify small molecule agonists of the estrogen receptor alpha (ER-alpha) signaling pathway in the presence of an antagonist - cell viability counter screen (AID 1259386);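 further: cells exposed to compounds for 22 h at 37 °C before the viability read; nearly all actives have a fitted effect of over 30% in size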; further: potency means the concentration at half of the fitted maximal effect
Outline: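 Viability counter screen using VM7Luc4E2 (full-length ER-alpha, four ERE-luciferase). The cells were treated with compounds alongside ICI-182,780 10.0nM for 22hr, and live-cell protease fluorescence was quantified with CellTiter-Fluor.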

[8] = molecular target: Androgen receptor (Homo sapiens) (UniProt P10275); assay: qHTS assay to identify small molecule agonists of the androgen receptor (AR) signaling pathway in the presence of an antagonist (AID 1259381; calls by dose curve; further: nearly all actives have a fitted effect of over 15% in size)
Sequence of Androgen receptor (Homo sapiens) (P10275 whole entry, looked up): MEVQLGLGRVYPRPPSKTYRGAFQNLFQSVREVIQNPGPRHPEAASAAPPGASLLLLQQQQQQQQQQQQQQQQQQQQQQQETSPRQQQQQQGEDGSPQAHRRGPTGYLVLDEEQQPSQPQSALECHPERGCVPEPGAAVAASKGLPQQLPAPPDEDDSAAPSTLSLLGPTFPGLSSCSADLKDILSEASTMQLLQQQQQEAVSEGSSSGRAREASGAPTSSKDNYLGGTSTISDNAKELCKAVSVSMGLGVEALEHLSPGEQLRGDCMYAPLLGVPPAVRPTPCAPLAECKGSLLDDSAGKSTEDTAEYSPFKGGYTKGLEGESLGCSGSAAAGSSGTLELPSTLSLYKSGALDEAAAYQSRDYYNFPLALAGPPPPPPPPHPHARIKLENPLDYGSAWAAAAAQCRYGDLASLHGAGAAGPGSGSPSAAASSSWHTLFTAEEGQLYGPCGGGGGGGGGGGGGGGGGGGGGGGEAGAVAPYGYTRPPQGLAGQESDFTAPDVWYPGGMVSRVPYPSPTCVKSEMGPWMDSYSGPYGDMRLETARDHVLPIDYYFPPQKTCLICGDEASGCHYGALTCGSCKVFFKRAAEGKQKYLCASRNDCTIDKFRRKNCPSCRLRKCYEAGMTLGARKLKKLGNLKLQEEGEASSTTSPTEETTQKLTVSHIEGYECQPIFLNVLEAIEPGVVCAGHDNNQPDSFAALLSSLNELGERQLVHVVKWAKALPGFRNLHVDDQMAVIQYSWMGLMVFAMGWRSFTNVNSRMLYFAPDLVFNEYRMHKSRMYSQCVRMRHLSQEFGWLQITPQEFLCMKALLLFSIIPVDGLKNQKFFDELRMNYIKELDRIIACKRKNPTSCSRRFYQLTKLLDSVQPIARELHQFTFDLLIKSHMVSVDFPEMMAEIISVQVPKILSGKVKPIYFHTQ
Outline: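 Test compounds at 15 concentrations were incubated for 16hr with MDA-kb2 reporter cells in presence of 3.0uM nilutamide (final). Signal: ONE-Glo luciferase luminescence.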

SMILES	Potency [1]	Potency [2]	Potency [3]	Potency [4]	outcome [5]	Potency [6]	Potency [7]	Potency [8]
COS(=O)(=O)c1ccc(C)cc1	inactive	inactive	inactive	inactive	inactive	inactive		
COc1ccc(N)cc1N	inactive	7.08 µM (active) and 13.1 µM (active)	22.4 µM (active)				63.1 µM (active)	
Clc1ccc(-c2ccc(Cl)c(Cl)c2Cl)c(Cl)c1Cl	inactive	58.2 µM (active)	inactive	inactive	inactive	58.2 µM (active)		
CC(=[OH+])/C=C(/C)[O-].CC(=[OH+])/C=C(\C)[O-].CC(=[OH+])/C=C(\C)[O-].[Fe]	inactive	inactive	inactive	inactive				
CCOCn1c(-c2ccc(Cl)cc2)c(C#N)c(Br)c1C(F)(F)F	6.86 µM (active)	27.3 µM (active)	34.4 µM (active)	inactive	inactive		8.63 µM (active)	
CN(C)S(=O)(=O)N(SC(F)(Cl)Cl)c1ccccc1	30.6 µM (active)	38.6 µM (active)	54.5 µM (active)		inactive		inactive	
ClC1=C(Cl)[C@]2(Cl)[C@H]3[C@H]([C@H]4C=C[C@H]3C4)[C@@]1(Cl)C2(Cl)Cl	inactive	inactive	inactive	inactive	inactive	inactive	inactive	
SCc1ccco1	inactive	inactive	inactive	inactive	inactive		inactive	
BrC(Br)Br	inactive	inactive	inactive		inactive	inactive	inactive	
Cl/C=C\CCl	inactive	inactive	inactive		inactive		inactive	
Fc1ccc(Oc2ccnc3cc(Cl)cc(Cl)c23)cc1	inactive	inactive	inactive				inactive	
CCN(CC)C(=S)[S-].CCN(CC)C(=S)[S-].[Zn+2]	60.6 µM (active)	2.71 µM (active)	2.15 µM (active)	inactive	inactive	68 µM (active)		
CC(=O)[O-].[Tl+]	inactive	2.75 µM (active)	38.8 µM (active)				inactive	
O=C1C=CC(=O)c2ccccc21	43.3 µM (active)	21.7 µM (active)	27.3 µM (active)	inactive			30.6 µM (active)	
N#Cc1ccc(O)cc1	inactive	inactive	inactive	inactive	inactive	inactive	inactive	
CCCCCCCCCBr	inactive	inactive	inactive	inactive		inactive	inactive	
CC(c1ccc(O)cc1)c1ccc(O)cc1	inactive	40.6 µM (active) and inactive	45.5 µM (active) and inactive			inactive		
CN(C)C(=S)[S-].CN(C)C(=S)[S-].[Cu+2]	3.33 µM (active)	5.92 µM (active)	7.45 µM (active)					
C[C@H]1CC[C@@H]2[C@@H](C)[C@H]3[C@H](C[C@H]4[C@@H]5CC=C6CC(O[C@@H]7O[C@H](CO)[C@H](O)[C@H](O[C@@H]8O[C@H](CO)[C@@H](O)[C@H](O)[C@H]8O)[C@H]7O[C@H]7O[C@@H](C)[C@H](O)[C@@H](O)[C@H]7O)CC[C@]6(C)[C@H]5CC[C@]34C)N2C1 (some centres undefined)	22.4 µM (active)	15.8 µM (active)	25.1 µM (active)	inactive	inactive		28.2 µM (active)	
ClCc1ccc(Cl)cc1Cl	inactive	inactive	inactive	inactive	inactive	inactive	inactive	
COc1cc(C=O)cc2c1[C@H](COC(N)=O)[C@]1(OC(C)=O)ON2C[C@H]2[C@@H]1N2C(C)=O	27.3 µM (active)	inactive	inactive	inactive	inactive	inactive		
CC(C)(c1ccc(O)c(-c2ccccc2)c1)c1ccc(O)c(-c2ccccc2)c1	54.5 µM (active)	27.3 µM (active)	27.3 µM (active)	inactive			61.1 µM (active)	
CC(C)N1C(=O)N(c2ccccc2)CSC1=NC(C)(C)C		54.5 µM (active)		inactive	inactive		inactive	inactive
Clc1ccc(CCC(Cn2ccnc2)Sc2c(Cl)cccc2Cl)cc1 (centres undefined)		29.8 µM (active)	33.5 µM (active)		inactive		inactive	
COP(=O)(OC)SCn1c(=O)oc2cc(Cl)cnc21				inactive			inactive	
C[C@@H]1CC[C@@]2(OC1)O[C@H]1[C@@H](O)[C@H]3[C@@H]4CC[C@H]5C[C@@H](O[C@@H]6O[C@H](CO)[C@H](O[C@@H]7O[C@H](CO)[C@@H](O)[C@H](O[C@@H]8OC[C@@H](O)[C@H](O)[C@H]8O)[C@H]7O[C@@H]7O[C@H](CO)[C@@H](O)[C@H](O[C@@H]8O[C@H](CO)[C@@H](O)[C@H](O)[C@H]8O)[C@H]7O)[C@H](O)[C@H]6O)[C@H](O)C[C@]5(C)[C@H]4CC[C@]3(C)[C@H]1[C@@H]2C		9.16 µM (active)	10.3 µM (active)	inactive	inactive	4.59 µM (active)	72.8 µM (active)	
C=CCOC(N)=O		inactive	inactive			inactive	inactive	
